Some test systems named below: HCT-15 colon; HT29 colon; SNB-75 CNS; SNB-19 CNS; U251 CNS; PC-3 prostate; SK-MEL-5 melanoma; UACC-62 melanoma; LOX IMVI melanoma; SK-MEL-28 melanoma; SK-MEL-2 melanoma; EKVX NSCLC; SN12C renal; UO-31 renal; TK-10 renal; ACHN renal; A498 renal; MOLT-4 leukemia; SR leukemia; CCRF-CEM leukemia.
Common to all, as to test: NCI-60 one-dose screen, 48 h (100 = growth as untreated, 0 = no growth, -100 = all killed)
What all share (settings): 10 µM unless noted

About 83,000 compounds went through this panel and 20% of them were active in at least one assay; those are over-represented in the sample as a whole.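 Activity criterion: percent growth below 10, measured after cells in 96-well plates were exposed to a single compound concentration for 48 hours.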 Unmarked numbers belong to inactive results. Activity calls are given as the source filed them.

For the molecule `COC(=O)/C=C1\SC(=Nc2ccc(F)cc2)N(CCc2c[nH]c3ccccc23)C1=O`, the growth in the test with HCT-15 colon was 98.3%; in the test with HT29 colon, 66.3%; in the test on SNB-75 CNS, 108%; in the test on SNB-19 CNS, 103%; in the test with U251 CNS it was 98.2%; in the test with PC-3 prostate, 87.9%. The growth was 99.5% in the test with SK-MEL-5 melanoma; 82.6% in the test with UACC-62 melanoma; 90% with LOX IMVI melanoma; 112% with SK-MEL-28 melanoma; 102% in the test on SK-MEL-2 melanoma; 92.6% in the test on EKVX NSCLC. The growth in the test on SN12C renal was 103%; with UO-31 renal it was 81%; in the test with TK-10 renal, 106%; in the test on ACHN renal it was 103%; in the test with A498 renal it was 110%; in the test with MOLT-4 leukemia, 76.4%. For the same molecule, the growth with SR leukemia was 85.5%.
For the molecule `C=C(C)[C@@H]1CC[C@]2(C(=O)N=C=S)CC[C@]3(C)[C@H](CC[C@@H]4[C@@]5(C)CCC(=O)C(C)(C)[C@@H]5CC[C@]43C)[C@@H]12`, the growth is 20.3% in the test on HCT-15 colon; 15.5% in the test on HT29 colon; 43.6% in the test on SNB-75 CNS; 28.1% in the test on SNB-19 CNS; 23.9% with U251 CNS; 20.8% with PC-3 prostate. Further, the growth in the test on SK-MEL-5 melanoma was 77.7%; in the test with UACC-62 melanoma, 44.5%; with LOX IMVI melanoma, 41.4%; in the test with SK-MEL-28 melanoma, 66%; with SK-MEL-2 melanoma, 27.3%; in the test on EKVX NSCLC it was 32.4%. The growth in the test on SN12C renal is 19.2%; with UO-31 renal, 34.8%; in the test on TK-10 renal, 42.3%; in the test on ACHN renal it was 27.6%; in the test on A498 renal, 25.3%; with CCRF-CEM leukemia, 28.1%. Moreover, the values for the growth in the test with MOLT-4 leukemia and with SR leukemia were 25.6% and 27.6%, respectively.
As for `Nc1ccc2c(c1)C(=O)C(=O)c1c-2nc2ccccn12`, the growth was -29.8% (active) in the test on HCT-15 colon; 76.1% in the test on HT29 colon; 37.5% with SNB-75 CNS; 9.2% (active) in the test on SNB-19 CNS; 9.14% (active) in the test on U251 CNS; 24% with PC-3 prostate. Besides, the growth in the test on SK-MEL-5 melanoma was -99.8% (active); with UACC-62 melanoma, -85.3% (active); with LOX IMVI melanoma it was -12.7% (active); in the test on SK-MEL-28 melanoma it was -28.9% (active); in the test on SK-MEL-2 melanoma, -32.1% (active); in the test on EKVX NSCLC, 31.5%. Besides, the growth in the test on SN12C renal is -81% (active); with UO-31 renal, -40.8% (active); with TK-10 renal, 115%; in the test on ACHN renal it was -58.8% (active); in the test on A498 renal, -19.3% (active); with CCRF-CEM leukemia, 13.6%. Further, the figures for the growth in the test with MOLT-4 leukemia and in the test on SR leukemia were -32.8% (active) and 2.06% (active), respectively.
As for `C=C1C(=O)O[C@H]2[C@H]1CC/C(C=Nc1c(N)cc(C(F)(F)F)cc1Br)=C\CC[C@@]1(C)O[C@@H]21`, the growth in the test on HCT-15 colon is -55.1% (active); in the test with HT29 colon, -36.4% (active); in the test on SNB-75 CNS it was 76.1%; with SNB-19 CNS it was 33.7%; with U251 CNS it was 25.7%; in the test on PC-3 prostate, 6.24% (active). Besides, the growth is 33.7% in the test with SK-MEL-5 melanoma; 4.73% (active) in the test on UACC-62 melanoma; -74.4% (active) with LOX IMVI melanoma; -12.3% (active) with SK-MEL-28 melanoma; -31.6% (active) in the test on SK-MEL-2 melanoma; 18.1% with EKVX NSCLC. The growth in the test on SN12C renal was -21.8% (active); in the test with UO-31 renal it was -71.5% (active); in the test with TK-10 renal, -27.3% (active); in the test on ACHN renal, -44.6% (active); with A498 renal, 55.2%; in the test on CCRF-CEM leukemia, 2.83% (active). For the same molecule, the growth with MOLT-4 leukemia is -2.99% (active); with SR leukemia it was -4.04% (active).
`CCOC(=O)c1c(C(F)(F)F)n([O-])c2ccc(Cl)cc2[n+]1=O`: the growth in the test with HCT-15 colon was -60.2% (active); with HT29 colon it was -43.2% (active); in the test on SNB-75 CNS it was -52.2% (active); with SNB-19 CNS it was 32.4%; in the test on U251 CNS it was -87.7% (active); in the test with PC-3 prostate it was -85.7% (active). Besides, the growth is -93.2% (active) in the test with SK-MEL-5 melanoma; -18.1% (active) with UACC-62 melanoma; -86.8% (active) in the test with LOX IMVI melanoma; -32.8% (active) in the test with SK-MEL-28 melanoma; -57.2% (active) in the test with SK-MEL-2 melanoma; -8.8% (active) in the test on EKVX NSCLC. Besides, the growth in the test with SN12C renal is -21.4% (active); in the test with UO-31 renal, -44.3% (active); in the test with TK-10 renal, -92.7% (active); with ACHN renal, -97.8% (active); with A498 renal it was -76.4% (active); in the test on CCRF-CEM leukemia, -45.7% (active). The figures for the growth with MOLT-4 leukemia and in the test on SR leukemia were -48.5% (active) and -33.6% (active), respectively.
Turning to `COc1cc(N=Nc2cc(S(=O)(=O)O)cc3cc(S(=O)(=O)O)cc(O)c23)c(C)cc1N=Nc1c(S(=O)(=O)O)cc2cc(Nc3ccccc3)ccc2c1O`, the growth in the test on HCT-15 colon is 110%; with HT29 colon it was 105%; with SNB-75 CNS, 91.1%; with SNB-19 CNS, 104%; with U251 CNS, 109%; with PC-3 prostate, 90%. Moreover, the growth is 105% with SK-MEL-5 melanoma; 98.5% in the test with UACC-62 melanoma; 99.4% in the test on LOX IMVI melanoma; 109% in the test on SK-MEL-28 melanoma; 103% in the test on SK-MEL-2 melanoma; 107% in the test on EKVX NSCLC. The growth is 103% with SN12C renal; 81.3% in the test with UO-31 renal; 91.1% with TK-10 renal; 108% in the test on ACHN renal; 108% in the test with A498 renal; 100% with CCRF-CEM leukemia. Moreover, the growth was 86.8% in the test on MOLT-4 leukemia and 76.5% in the test with SR leukemia.
For `CC1(c2ccccc2Cl)NC(=O)NC1=O` (configuration not stated), the growth was 99.2% in the test with HCT-15 colon; 97.9% in the test with HT29 colon; 88.1% in the test on SNB-75 CNS; 97.8% in the test on SNB-19 CNS; 96.7% in the test with U251 CNS; 91.2% with PC-3 prostate. Moreover, the growth in the test on SK-MEL-5 melanoma is 101%; in the test on UACC-62 melanoma it was 95.5%; in the test with LOX IMVI melanoma it was 97.5%; in the test on SK-MEL-28 melanoma, 105%; in the test on SK-MEL-2 melanoma it was 95.6%; with EKVX NSCLC it was 105%. The growth is 105% in the test with SN12C renal; 94% in the test on UO-31 renal; 90% with TK-10 renal; 108% in the test with ACHN renal; 94.9% with A498 renal; 94.5% in the test on MOLT-4 leukemia. Also, the growth in the test with SR leukemia was 98.5%.
As to `C=C1C(=O)O[C@H]2[C@H]1CCC(/C=N/c1ncc(Br)cc1N)=C\CC[C@@]1(C)O[C@@H]21`, the growth in the test with HCT-15 colon was -45.3% (active); in the test with HT29 colon, -18.6% (active); in the test on SNB-75 CNS, 85.3%; with SNB-19 CNS it was 44.2%; with U251 CNS it was 47.9%; with PC-3 prostate it was 26.7%. Besides, the growth was 39.9% in the test on SK-MEL-5 melanoma; 22.5% with UACC-62 melanoma; -75.3% (active) in the test with LOX IMVI melanoma; -25.8% (active) in the test on SK-MEL-28 melanoma; 46.6% in the test on SK-MEL-2 melanoma; 29% with EKVX NSCLC. For the same molecule, the growth is -24.8% (active) in the test on SN12C renal; -72.3% (active) in the test on UO-31 renal; -4.72% (active) with TK-10 renal; 2.47% (active) in the test on ACHN renal; 78% in the test on A498 renal; -3.09% (active) in the test on MOLT-4 leukemia. Besides, the growth with SR leukemia is -3.64% (active).
